High-throughput results deposited in PubChem BioAssay by National Center for Advancing Translational Sciences (NCATS).
Rows were chosen to be rich in hits. Some 7.5% of all compounds tested hit in one or more screens of this group.
NPC1 prom act: qHTS Assay for NPC1 Promoter Activators; AID 485313, 2010; 320,000 compounds, 2.4% hits; Huh7 NPC1 promoter luciferase reporter, 24 h; Potency, µM (doses to about 9.22 µM), for inactives: at the highest dose activation, usual class: activators; also: % of control where 0% means no effect; nearly all actives have a fitted effect of over 60% in size
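In 1536-well qHTS, Huh7 cells harboring an NPC1 promoter–luciferase construct received compound for 24 h; activation was quantified by luminescence following luciferase reagent addition.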
ELG1 genotoxic: qHTS screen for small molecules that induce genotoxicity in human embryonic kidney (HEK293T) cells expressing luciferase-tagged ELG1; Potency, µM (series often up to 46 µM), without a hit: at the highest dose activity change, positive = activation, usual class: activators; 330,000 compounds, 1.3% hits; HEK293T ELG1-luciferase reporter, luminescence, 16 h; also: % of control where 0% means no effect; nearly all actives have a fitted effect of over 60% in size
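Step 1: seed 2,000 HEK293T ELG1-luciferase cells per well. Step 2: add compound or DMSO, incubate 16 hr at 37 °C. Step 3: ONE-Glo, 30 min at room temperature, read luminescence.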
FLuc modulator: qHTS profiling assay for firefly luciferase inhibitor/activator using purifed enzyme and Km concentrations of substrates (counterscreen for miR-21 project); AID 588342, 2011; 360,000 compounds, 6.9% hits; Potency, µM (highest dose often 57.5 µM), for the others: top-dose activity change, negative = inhibition, actives largely listed as inhibitors; purified FLuc, Km substrates, luminescence inhibition; Luciferin 4-monooxygenase (Photinus pyralis), P08659;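 also: plate controls were vehicle for no effect and reference inhibitor for full effect; nearly all actives have a fitted effect of over 55% in size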
Target sequence (P08659 whole entry, looked up): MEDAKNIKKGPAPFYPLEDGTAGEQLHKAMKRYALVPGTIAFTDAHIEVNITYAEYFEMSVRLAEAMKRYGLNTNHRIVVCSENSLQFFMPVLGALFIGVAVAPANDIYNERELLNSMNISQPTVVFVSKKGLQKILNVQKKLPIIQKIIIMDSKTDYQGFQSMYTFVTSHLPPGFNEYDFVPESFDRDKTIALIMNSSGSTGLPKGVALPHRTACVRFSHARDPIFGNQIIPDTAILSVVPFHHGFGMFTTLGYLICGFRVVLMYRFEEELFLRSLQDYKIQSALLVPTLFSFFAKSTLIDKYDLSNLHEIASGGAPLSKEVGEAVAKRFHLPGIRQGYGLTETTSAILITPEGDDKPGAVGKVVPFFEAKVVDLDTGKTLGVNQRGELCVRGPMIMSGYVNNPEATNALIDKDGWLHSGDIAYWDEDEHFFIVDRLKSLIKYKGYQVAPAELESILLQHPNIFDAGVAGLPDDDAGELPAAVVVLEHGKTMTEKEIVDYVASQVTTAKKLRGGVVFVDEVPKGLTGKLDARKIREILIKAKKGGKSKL
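Purified P. pyralis luciferase (10nM final) with 10uM D-luciferin and 10uM ATP (Km levels) in 50mM Tris acetate pH 7.5, 10mM Mg acetate, 0.01% Tween-20, 0.05% BSA; qHTS 6-point titration, ~60 µM downward; luminescence read.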
SMN2 splice up: qHTS Assay for Enhancers of SMN2 Splice Variant Expression; HEK293 SMN2-luciferase splicing reporter, luminescence, 30-36 h; 210,000 compounds, 2.8% hits; Potency, µM (top dose mostly 46.1 µM), for inactives: top-dose activity change, positive = activation, actives largely listed as activators; also: % of control where 0% means no effect; nearly all actives have a fitted effect of over 55% in size
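HEK293 cells carry an SMN2 […]–luciferase reporter in which exon 7 inclusion puts luciferase in frame. Cells were plated 10-12 h before compound addition, then incubated 30-36 h at 37C. ONE-Glo luminescence was read; sodium butyrate at 4.5 mM final served as control.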
KinaseGlo FLuc: Counterscreen for Luciferase (Kinase-Glo TM) Inhibition. Luciferin 4-monooxygenase (Photuris pensylvanica), Q27757. Kinase-Glo luciferase, ATP luminescence, 8 min. Potency, µM (series often up to 38.3 µM), for inactives: at the highest dose activity change, negative = inhibition, hits mostly inhibitors. 200,000 compounds, 0.28% hits; also: % is scaled to controls: 0 for no effect and ±100 for the full control effect; nearly all actives have a fitted effect of over 60% in size
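Luminescence was the read-out, taken after 8-minute incubation at ambient temperature. Luciferase turned over luciferin with 10 uM ATP in imidazole pH 7.2 buffer containing KCl, MgCl2, Tween 20 and BSA.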
Rab9 prom act: qHTS Assay for Rab9 Promoter Activators | Huh7 Rab9 promoter-luciferase reporter, luminescence, 24 h | Potency, µM (top dose mostly 9.22 µM), for the others: at the highest dose activation, negative = inhibition, most hits filed as activators | 320,000 compounds, 2.8% hits; also: % of control where 0% means no effect; nearly all actives have a fitted effect of over 60% in size
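Steps: seed 1500 Huh7 Rab9-luc cells per well, rest 2 h at 37 °C; add compound in DMSO; incubate 24 h; add luciferase reagent, 10 min ambient; read luminescence.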
* marks the source's active call; other numbers are inactive results. Calls follow the shape of the dose curve; as a rule, active = well fitted curve in the direction sought with a large enough effect; inconclusive = small, poorly fitted or top-dose-only effect, or another doubt; inactive = no such curve, though single readings can be large; an effect the other way counts as inactive or inconclusive. Potency is read from the fitted curve at half-maximal effect.

Results for CCCCCc1ccc(C(=O)CCC(=O)OCC(=O)N(CC)c2c(N)n(Cc3ccccc3)c(=O)[nH]c2=O)cc1 ?
NPC1 prom act: 12%; ELG1 genotoxic: 5%; FLuc modulator: inconclusive; Rab9 prom act: -2%

Results for CN(C)c1ccc(/C=C2\CCCCC2=O)cc1 ?
NPC1 prom act: 3.5µM*; ELG1 genotoxic: 5.8µM*; FLuc modulator: 2.7µM*; SMN2 splice up: 22µM*; KinaseGlo FLuc: -4%; Rab9 prom act: 3.2µM*

How did COc1ccc(-c2cc(C(=O)N3CCCCCC3)no2)cc1OC do in these assays?
NPC1 prom act: inconclusive; ELG1 genotoxic: inconclusive; FLuc modulator: 24µM*; Rab9 prom act: inconclusive

How did O=C(Nc1ccc2c(c1)OCCO2)c1ccc(Cl)cc1Cl do in these assays?
NPC1 prom act: 0.45µM*; ELG1 genotoxic: inconclusive; FLuc modulator: 1.2µM*; Rab9 prom act: 0.28µM*

How did CCc1cc(C(=O)NNC(=S)Nc2cccc(C)c2)cs1 do in these assays?
NPC1 prom act: 3.5µM*; ELG1 genotoxic: 13%; FLuc modulator: 3.4µM*; SMN2 splice up: 14µM*; KinaseGlo FLuc: 3%; Rab9 prom act: 3.2µM*

How did Cc1ccc(Nc2nc(-c3sc(NC(=O)c4cccc(Cl)c4)nc3C)cs2)cc1 do in these assays?
NPC1 prom act: -5%; ELG1 genotoxic: -2%; FLuc modulator: 9.5µM*; SMN2 splice up: -11%; KinaseGlo FLuc: -4%; Rab9 prom act: 3%

Results for Cc1ccc(CCNC(=O)Cn2ccc3cc(S(=O)(=O)N4CCCC4)ccc32)cc1 ?
NPC1 prom act: 0%; ELG1 genotoxic: -7%; FLuc modulator: -2%; Rab9 prom act: -7%

How did Cc1cc(N/C=C/C(=O)c2cccs2)ccc1F do in these assays?
NPC1 prom act: inconclusive; ELG1 genotoxic: 2.9µM*; FLuc modulator: 0.95µM*; SMN2 splice up: 14µM*; KinaseGlo FLuc: -12%; Rab9 prom act: 4µM*

How did O=C(CSc1ncccn1)N/N=C/c1ccc2c(c1)OCO2 do in these assays?
NPC1 prom act: 26%; ELG1 genotoxic: inconclusive; FLuc modulator: 11µM*; Rab9 prom act: inconclusive

What do the screens show for `FC(F)(F)c1cccc(-c2noc(-c3cc(-c4ccccc4)c(C(F)(F)F)s3)n2)c1`?
SMN2 splice up: -5%; KinaseGlo FLuc: 0%

How did CC(C)C(NC(=O)C1CCCCC1)C(=O)Nc1ccc2c(c1)OCCO2 (stereo not drawn) do in these assays?
NPC1 prom act: 1.1µM*; ELG1 genotoxic: inconclusive; FLuc modulator: 6µM*; SMN2 splice up: 36%; KinaseGlo FLuc: -8%; Rab9 prom act: 2µM*

How did c1ccc(N2CCN(c3nc4cc5c(cc4s3)OCO5)CC2)cc1 do in these assays?
NPC1 prom act: 0.79µM*; ELG1 genotoxic: 11%; FLuc modulator: 1.1µM*; SMN2 splice up: inconclusive; KinaseGlo FLuc: 0%; Rab9 prom act: 0.71µM*

What do the screens show for `COc1ccc(C(=O)c2sc(Nc3ccccc3F)nc2N)cc1`?
NPC1 prom act: 2.8µM*; ELG1 genotoxic: inconclusive; FLuc modulator: 11µM*; Rab9 prom act: 2.2µM*

What do the screens show for `CC(C)c1cc(C(=O)Nc2cc(Br)ccc2O)no1`?
NPC1 prom act: 24%; ELG1 genotoxic: inconclusive; FLuc modulator: inconclusive; SMN2 splice up: inconclusive; KinaseGlo FLuc: -5%; Rab9 prom act: inconclusive

What do the screens show for `CCCn1c(C)cc(C(=O)CSc2nc3nc(C)cc(C)n3n2)c1C`?
NPC1 prom act: -1%; ELG1 genotoxic: 0%; FLuc modulator: 21µM*; SMN2 splice up: -18%; KinaseGlo FLuc: -2%; Rab9 prom act: 0%

What do the screens show for `Cc1ccc(S(=O)(=O)c2nnn3c2nc(NCc2cccs2)c2sccc23)cc1C`?
FLuc modulator: 0%

Results for CCCCN1C(=O)C(=O)N(CC(=O)c2cc(C)n(-c3cc(C)on3)c2C)C1=O ?
NPC1 prom act: -1%; ELG1 genotoxic: 0%; FLuc modulator: 7%; Rab9 prom act: 1%

What do the screens show for `COc1cc(C(C)=O)ccc1Oc1ncnc2c1cnn2-c1ccc(F)cc1`?
NPC1 prom act: 1%; ELG1 genotoxic: 18%; FLuc modulator: inconclusive; SMN2 splice up: -58%; KinaseGlo FLuc: 3%; Rab9 prom act: 4%

Results for Cc1ccc(C(=O)Nc2ccccc2C(=O)Nc2ccccn2)cc1Cl ?
NPC1 prom act: 2%; ELG1 genotoxic: 3%; FLuc modulator: 5.4µM*; Rab9 prom act: 17%

What do the screens show for `CCc1ccc(C(=O)/C=C/Nc2ccc(S(=O)(=O)Nc3onc(C)c3C)cc2)cc1`?
NPC1 prom act: 20%; ELG1 genotoxic: 13%; FLuc modulator: 11µM*; SMN2 splice up: 7%; KinaseGlo FLuc: 0%; Rab9 prom act: inconclusive

What do the screens show for `O=C(Nc1ccc(Br)cc1)c1ccc(N2C(=O)C3CCCCC3C2=O)cc1` (stereo not drawn)?
NPC1 prom act: 0%; ELG1 genotoxic: 1%; FLuc modulator: 0%; Rab9 prom act: -3%

What do the screens show for `Cc1cc(NC(=O)c2cc3cccc([N+](=O)[O-])c3[nH]2)ccc1F`?
NPC1 prom act: 2.5µM*; ELG1 genotoxic: inconclusive; FLuc modulator: 5.4µM*; Rab9 prom act: 2.2µM*

What do the screens show for `COc1ccccc1-c1cc(C(=O)N2CCCc3ccccc32)no1`?
NPC1 prom act: 2%; ELG1 genotoxic: 9%; FLuc modulator: inconclusive; SMN2 splice up: 4%; KinaseGlo FLuc: 2%; Rab9 prom act: 14%

What do the screens show for `CCn1nc(C)c(/C=N/NC(=O)c2c[nH]c3ccccc23)c1C`?
NPC1 prom act: inconclusive; ELG1 genotoxic: inconclusive; FLuc modulator: inconclusive; SMN2 splice up: 18µM*; KinaseGlo FLuc: -4%; Rab9 prom act: 3.5µM*

Results for Cc1ccc(N2C(=O)CS(=O)(=O)C23C(=O)N(Cc2ccccc2F)c2ccccc23)cc1Cl (stereo not drawn) ?
FLuc modulator: 3%; SMN2 splice up: -3%

How did O=c1c2ccccc2sn1-c1cc(S(=O)(=O)N2CCOCC2)ccc1N1CCOCC1 do in these assays?
NPC1 prom act: 1%; ELG1 genotoxic: -3%; FLuc modulator: 4.8µM*; SMN2 splice up: 4%; KinaseGlo FLuc: -12%; Rab9 prom act: 11%

How did COc1ccc(CCNC(=O)Cn2c(=O)nc(-c3ccccc3)c3ccccc32)cc1OC do in these assays?
FLuc modulator: -8%
